The source of these data is the antibiotic and cytotoxicity screens of Wong et al. (2023).

Structures are written as SMILES. The whole screen tested about 39,000 compounds, of which about 500 (1.3%) were called active. For the sample, actives were picked, then their nearest neighbours and some compounds at random.

The assay relates to S. aureus RN4220. Nature of the assay: growth inhibition call (relative growth <= 0.2). To be noted: 50 µM.
With `COc1ccc(OCCN2CCC(C(=O)N[C@@H](c3ccc(F)cc3)c3ccc4ccccc4n3)CC2)cc1`, the growth inhibition call was “inactive”.
As for `C[C@@H]1CN([C@@H](C)CO)C(=O)CCCn2cc(nn2)CO[C@@H]1CN(C)Cc1ccc(C(=O)Nc2ccccc2N)cc1`, the entry is “inactive”; as for `C[C@H]1CN([C@@H](C)CO)C(=O)c2ccccc2-c2ccccc2CO[C@H]1CN(C)Cc1ccccc1C(F)(F)F`, “inactive”.
Then `c1ccc2c(-c3ccncc3)c[nH]c2c1`, with “inactive”.
Then `C[C@@H]1CN([C@H](C)CO)S(=O)(=O)c2ccc(-c3cccnc3)cc2O[C@@H]1CN(C)C(=O)c1ccc2c(c1)OCO2`, with “inactive”.
As for `O=C(C[C@H]1CC[C@@H]2[C@H](COC[C@@H](O)CN2C(=O)Nc2ccc(Cl)c(Cl)c2)O1)NCc1ccc(Cl)c(Cl)c1`, the growth inhibition call is “inactive”.
Then `O=C(NO)c1cccc(C(=O)N/N=C/c2cc(I)cc(I)c2O)c1`, with “inactive”; and `CC(=O)Oc1cc2c(c(C)c1OC(C)=O)CC=C1[C@@]2(C)CC[C@@]2(C)[C@H]3C[C@](C)(C(=O)O)CC[C@]3(C)CC[C@]12C`, with “active”; and `C[C@@H]1CN([C@@H](C)CO)C(=O)c2cc(-c3cccc(C(=O)N(C)C)c3)cnc2O[C@H]1CN(C)S(=O)(=O)c1ccc(F)cc1`, with “inactive”.
As for `C[C@H]1CN([C@@H](C)CO)S(=O)(=O)c2ccc(C#Cc3cccnc3)cc2O[C@H]1CN(C)C(=O)CN(C)C`, the entry is “inactive”; as for `C[C@H](CO)N1C[C@H](C)[C@@H](CN(C)C(=O)Nc2ccc(C(F)(F)F)cc2)Oc2c(NC(=O)Nc3ccccc3)cccc2C1=O`, “inactive”.
As for `C[C@H]1CN([C@@H](C)CO)C(=O)CCCn2nncc2CO[C@H]1CN(C)C(=O)Nc1cccc(C(F)(F)F)c1`, the entry is “active”.
In the case of `C[C@H]1CN([C@@H](C)CO)C(=O)c2cc(NC(=O)Cn3cnnn3)ccc2O[C@H]1CN(C)Cc1ccc(Cl)c(Cl)c1`, the growth inhibition call was “inactive”.
As for `COc1ccc2c3c(n(c2c1)C)[C@@H](CO)N(Cc1ccccc1F)C[C@]13CN(C1)C(=O)C1CCOCC1`, the entry is “inactive”.
Then `C[C@@H]1CN([C@@H](C)CO)C(=O)c2cc(NS(=O)(=O)c3ccccc3)ccc2O[C@H]1CN(C)S(=O)(=O)c1cccs1`, with “inactive”.
As for `CCC1OC(=O)C(C)C(OC2CC(C)(OC)C(O)C(C)O2)C(C)C(OC2OC(C)CC(N(C)C)C2O)C(C)(O)CC(C)C(=O)C(C)C(O)C1(C)O.CCCCCCCCCCCCCCCCCC(=O)O` (centres undefined), the entry is “inactive”; as for `CN[C@@H](C)C(=O)N[C@H]1CN(C(=O)CC(C)C)CC[C@H]2CC[C@@H](C(=O)NC(c3ccccc3)c3ccccc3)N2C1=O`, “inactive”; as for `C[C@H]1CN([C@@H](C)CO)C(=O)Cc2cc(NC(=O)CCCCCC(=O)Nc3ccccc3N)ccc2O[C@@H]1CN(C)C(=O)Nc1ccc(C(F)(F)F)cc1`, “inactive”.
As for `C[C@@H]1CN([C@H](C)CO)C(=O)c2cccc(NS(=O)(=O)c3ccccc3)c2O[C@@H]1CN(C)Cc1ccncc1`, the growth inhibition call is “inactive”.
As for `C[C@@H]1CN([C@@H](C)CO)C(=O)c2cccc(NC(=O)Nc3ccc4c(c3)OCO4)c2O[C@@H]1CN(C)S(C)(=O)=O`, the entry is “inactive”; as for `COc1ccc(NC(=O)Nc2cccc3c2O[C@H](CN(C)S(C)(=O)=O)[C@H](C)CN([C@@H](C)CO)C3=O)cc1`, “inactive”.
For `COc1ccc(NC(=O)N(C)C[C@H]2Oc3ncc(C#C[C@@H](C)O)cc3C(=O)N([C@@H](C)CO)C[C@H]2C)cc1`, the growth inhibition call is “inactive”.
As for `CC(C)NC(=O)N(C)C[C@H]1Oc2ccc(NS(=O)(=O)c3cn(C)cn3)cc2C(=O)N([C@@H](C)CO)C[C@H]1C`, the entry is “inactive”; as for `C[C@@H]1CN([C@H](C)CO)C(=O)Cc2cc(NS(=O)(=O)c3cn(C)cn3)ccc2O[C@H]1CN(C)S(=O)(=O)c1ccccc1`, “inactive”.
Then `C=c1ccc(S(=O)(=O)NC[C@@H](C)O)cc1=C1NN=C2c3ccccc3C(C)=NN21`, with “inactive”; and `C[C@H]1CN([C@@H](C)CO)C(=O)c2cccc(NC(=O)Nc3cccc4ccccc34)c2O[C@@H]1CN(C)C(=O)Nc1cccc2ccccc12`, with “inactive”.
Then `CCNC(=O)[C@@H]1[C@@H](CO)[C@@H]2Cn3c(ccc(-c4ccc(OC)cc4)c3=O)[C@H]1N2S(C)(=O)=O`, with “inactive”; and `COc1ccc(CN2C[C@H](C)[C@@H](OC)CN(C)C(=O)c3ccc(NC(=O)c4nc5ccccc5s4)cc3OC[C@H]2C)cc1`, with “inactive”.
Take `Cc1ccc(S(=O)(=O)N2CCN(CC(=O)N/N=C/c3ccccn3)CC2)cc1`: the growth inhibition call is “inactive”.
As for `O=C(CCCCCCC(=O)Nc1ccccc1O)N/N=C/[C@H](O)[C@@H](O)[C@@H](O)[C@H](O)C(=O)O`, the entry is “inactive”; as for `Nc1nnnn1-c1ccccc1`, “active”; as for `COc1ccc(CN(C)C[C@H]2OCCCC[C@@H](C)Oc3ccc(NC(=O)Nc4ccccc4)cc3C(=O)N([C@@H](C)CO)C[C@@H]2C)cc1`, “inactive”.
As for `C[C@@H]1CN([C@@H](C)CO)C(=O)c2cccc(NC(=O)C3CCOCC3)c2O[C@H]1CN(C)Cc1ccc(C(=O)O)cc1`, the entry is “inactive”; as for `CC(C)CC#Cc1ccc2c(c1)O[C@H](CN(C)S(=O)(=O)c1ccc(F)cc1)[C@H](C)CN([C@H](C)CO)S2(=O)=O`, “inactive”; as for `C[C@@H]1CN([C@@H](C)CO)C(=O)c2cc(NC(=O)NC3CCCCC3)ccc2O[C@@H](C)CCCCO[C@H]1CN(C)S(=O)(=O)c1ccccc1`, “inactive”.
Then `Cc1c2oc3c(C)ccc(C(=O)N[C@@H]4C(=O)N[C@@H](C(C)C)C(=O)N5CCC[C@H]5C(=O)N(C)CC(=O)N(C)[C@@H](C(C)C)C(=O)O[C@@H]4C)c3nc-2c(C(=O)N[C@@H]2C(=O)N[C@@H](C(C)C)C(=O)N3CCC[C@H]3C(=O)N(C)CC(=O)N(C)[C@@H](C(C)C)C(=O)O[C@@H]2C)c(N)c1=O`, with “active”; and `C[C@@H]1CN([C@H](C)CO)C(=O)c2cc(NC(=O)Nc3cccc4ccccc34)ccc2O[C@H]1CN(C)S(=O)(=O)c1ccccc1`, with “inactive”.
On to `Cc1noc(C)c1NC(=O)Nc1ccc2c(c1)C(=O)N([C@H](C)CO)C[C@@H](C)[C@@H](CN(C)S(=O)(=O)c1ccc(Cl)cc1)OCCCC[C@H](C)O2`, for which the growth inhibition call was “inactive”.
As for `Cc1ccc2sc(N(CCCN(C)C)C(=O)c3ccc(S(=O)(=O)N(C)C4CCCCC4)cc3)nc2c1C`, the entry is “active”; as for `CC(C)NC(=O)Nc1ccc2c(c1)CC(=O)N([C@H](C)CO)C[C@@H](C)[C@@H](CN(C)Cc1ccc(Oc3ccccc3)cc1)O2`, “inactive”.
As for `C[C@H]1CCCCO[C@@H](CN(C)S(=O)(=O)c2ccccc2)[C@@H](C)CN([C@@H](C)CO)C(=O)c2cc(NC(=O)c3ccccc3)ccc2O1`, the entry is “inactive”; as for `Cc1cc(C)c(S(N)(=O)=O)cc1S(N)(=O)=O`, “inactive”.
Then `O=C(O)c1c(Br)c(Br)c(Br)c(Br)c1-c1c2ccc(=O)cc-2oc2cc(O)ccc12`, with “active”.
As to `Cn1cnc(CCNC(=O)C[C@H]2CC[C@H]3[C@@H](COC[C@@H](O)CN3C(=O)Nc3ccc(Cl)cc3)O2)c1`, the growth inhibition call was “inactive”.
As for `C[C@H](CO)N1C[C@H](C)[C@@H](CN(C)Cc2ccc(Oc3ccccc3)cc2)Oc2c(NC(=O)C3CC3)cccc2C1=O`, the growth inhibition call was “inactive”.
Then `Cc1cn([C@@H]2C[C@@H](O)[C@H](CO)O2)c(=O)[nH]c1=O`, with “inactive”.
